Test results reported in PubChem BioAssay (NCI).
Where “and” joins values, the source holds several entries; their conditions need not be identical. Equal values may be shown once. Compounds without any hit were thinned out: in the full panel of roughly 83,000, 20% have a hit.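 Testing used 96-well plates and a 48-hour single-concentration exposure. Example: -40 means 40% of the starting cells died.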 Calls of active or inactive are those of the source. The calls were made as follows: active = growth percent below 10; inactive = the rest.

How the values were obtained:
Assay in all cases: NCI-60 one-dose screen, 48 h (100 = growth as untreated, 0 = no growth, -100 = all killed)
SR leukemia = details: 10 µM unless noted
RPMI-8226 leukemia = details: 10 µM unless noted
OVCAR-8 ovarian = details: 10 µM unless noted
OVCAR-5 ovarian = details: 10 µM unless noted
OVCAR-4 ovarian = details: 10 µM unless noted
SK-OV-3 ovarian = details: 10 µM unless noted
OVCAR-3 ovarian = details: 10 µM unless noted
HS 578T breast = details: 10 µM unless noted
NCI/ADR-RES ovarian = details: 10 µM unless noted
T-47D breast = details: 10 µM unless noted
BT-549 breast = details: 10 µM unless noted
SW-620 colon = details: 10 µM unless noted
MCF7 breast = tested on: MCF7 breast
HCC-2998 colon = details: 10 µM unless noted
KM12 colon = details: 10 µM unless noted
MDA-MB-435 melanoma = details: 10 µM unless noted
HCT-116 colon = details: 10 µM unless noted
IGROV1 ovarian = details: 10 µM unless noted

Measured: growth

N#CC(C#N)N=Nc1cc(Cl)ccc1Cl
inactive: SR leukemia 106% | RPMI-8226 leukemia 95.2% | OVCAR-8 ovarian 90% | OVCAR-5 ovarian 97.4% | OVCAR-4 ovarian 98.9% | SK-OV-3 ovarian 99.2% | OVCAR-3 ovarian 106% | HS 578T breast 116% | NCI/ADR-RES ovarian 112% | T-47D breast 96.7% | BT-549 breast 101% | SW-620 colon 104% | MCF7 breast; 10 µM unless noted 93.7% | HCC-2998 colon 104% | KM12 colon 103%

COc1ccc(Nc2ccc3ccccc3c2)cc1
inactive: RPMI-8226 leukemia 66.5% | OVCAR-5 ovarian 97.4% | OVCAR-4 ovarian 79.5% | SK-OV-3 ovarian 72.6% | OVCAR-3 ovarian 78.7% | HS 578T breast 96.5% | NCI/ADR-RES ovarian 65.7% | T-47D breast 65.6% | BT-549 breast 94.7% | MDA-MB-435 melanoma 22.1% | SW-620 colon 72.1% | MCF7 breast; 10 µM unless noted 58.1% | HCT-116 colon 79% | KM12 colon 46.7%

O=C(/C=C/c1ccccc1)c1ccccc1
inactive: RPMI-8226 leukemia 32% | OVCAR-8 ovarian 103% | OVCAR-5 ovarian 98.4% | OVCAR-4 ovarian 95.3% | SK-OV-3 ovarian 91.7% | IGROV1 ovarian 84.7% | OVCAR-3 ovarian 98.7% | HS 578T breast 98.4% | NCI/ADR-RES ovarian 118% | T-47D breast 64.6% | BT-549 breast 126% | MDA-MB-435 melanoma 76.6% | SW-620 colon 86.6% | HCC-2998 colon 120% | KM12 colon 33.3%
active: MCF7 breast; 10 µM unless noted -2.52% | HCT-116 colon 6.71%

COc1ccc2cc1Oc1ccc(cc1)C[C@H]1c3cc(c(OC)cc3CCN1C)Oc1c(OC)c(OC)cc3c1[C@H](C2)N(C)CC3
inactive: OVCAR-5 ovarian 72.3% | SK-OV-3 ovarian 110% | OVCAR-3 ovarian 70.4% | HS 578T breast 46% | NCI/ADR-RES ovarian 56.8% | T-47D breast 93.1% | BT-549 breast 28.5% | MDA-MB-435 melanoma 24.7% | SW-620 colon 40.1% | MCF7 breast; 10 µM 52.7% | MCF7 breast; 100 µM 98.3% and 67.5% | KM12 colon 15.6%
active: SR leukemia -7.9% | RPMI-8226 leukemia -31.2% | HCC-2998 colon 0.135%

CCCCCCCCCCCCCCCCC(C(=O)O)C(O)(CC(=O)O)C(=O)O (centres undefined)
109% (inactive) and -21.4% (active): IGROV1 ovarian
105% (inactive) and -34.4% (active): KM12 colon
90.8% (inactive) and 1.12% (active): SR leukemia
104% (inactive) and -25.5% (active): RPMI-8226 leukemia
101% (inactive) and -23.5% (active): SW-620 colon
inactive: OVCAR-8 ovarian 111% | OVCAR-4 ovarian 108% and 21.3% | SK-OV-3 ovarian 98.3% and 36.1% | NCI/ADR-RES ovarian 111% and 89.7% | HCC-2998 colon 96.9%
102% (inactive) and -33.7% (active): MDA-MB-435 melanoma
98.2% (inactive) and 4.81% (active): T-47D breast
103% (inactive) and -46.4% (active): BT-549 breast
111% (inactive) and -3.72% (active): OVCAR-3 ovarian
109% (inactive) and -56.6% (active): OVCAR-5 ovarian
95.7% (inactive) and -2.93% (active): MCF7 breast; 10 µM unless noted

OC1COC(OCc2ccccc2)C(O)C1O (centres undefined)
inactive: RPMI-8226 leukemia 103% | OVCAR-5 ovarian 99.1% | OVCAR-4 ovarian 88.5% | SK-OV-3 ovarian 98.9% | IGROV1 ovarian 92.4% | OVCAR-3 ovarian 106% | NCI/ADR-RES ovarian 103% | T-47D breast 89% | BT-549 breast 105% | MDA-MB-435 melanoma 104% | SW-620 colon 109% | MCF7 breast; 10 µM unless noted 96% | KM12 colon 105%

Cc1cc(-c2cc(C)c(O)c(C)c2)cc(C)c1O
inactive: RPMI-8226 leukemia 79.4% | OVCAR-8 ovarian 95% | OVCAR-5 ovarian 95.6% | IGROV1 ovarian 100% | OVCAR-3 ovarian 97.2% | HS 578T breast 85.1% | NCI/ADR-RES ovarian 76% | T-47D breast 93.7% | BT-549 breast 65.7% | SW-620 colon 77.4% | MCF7 breast; 10 µM unless noted 91.6% | HCC-2998 colon 92.3% | KM12 colon 72.6%
active: MDA-MB-435 melanoma 8.38%

Brc1ccc(SSc2ccc(Br)cc2)cc1
inactive: SR leukemia 57.8% | RPMI-8226 leukemia 35.6% | OVCAR-8 ovarian 83.9% | OVCAR-5 ovarian 90.8% | OVCAR-4 ovarian 91.2% | SK-OV-3 ovarian 110% | IGROV1 ovarian 29.3% | OVCAR-3 ovarian 85.4% | HS 578T breast 96.9% | NCI/ADR-RES ovarian 66.2% | BT-549 breast 29.4% | MDA-MB-435 melanoma 82.6% | SW-620 colon 84.2% | MCF7 breast; 10 µM unless noted 59.7% | HCT-116 colon 56.6% | HCC-2998 colon 93.5% | KM12 colon 57.4%

COc1cc(C(O)C2C(=O)OCC2C2(c3ccc4c(c3)OCO4)SCCCS2)cc(OC)c1OC (centres undefined)
inactive: RPMI-8226 leukemia 98.9% | OVCAR-8 ovarian 102% | OVCAR-5 ovarian 97.2% | OVCAR-4 ovarian 103% | SK-OV-3 ovarian 105% | IGROV1 ovarian 94.5% | OVCAR-3 ovarian 105% | HS 578T breast 101% | NCI/ADR-RES ovarian 89.4% | T-47D breast 107% | BT-549 breast 102% | MDA-MB-435 melanoma 101% | SW-620 colon 102% | MCF7 breast; 10 µM unless noted 97.6% | HCT-116 colon 91.7% | HCC-2998 colon 98.5% | KM12 colon 96.2%

O=C(CO)C(O)C(O)C(O)C(O)CO (centres undefined)
inactive: SR leukemia 103% and 93.9% | RPMI-8226 leukemia 107% and 100% | OVCAR-8 ovarian 108% and 99.9% | OVCAR-5 ovarian 105% and 109% | OVCAR-4 ovarian 108% and 116% | SK-OV-3 ovarian 87.8% and 85.7% | IGROV1 ovarian 106% and 109% | OVCAR-3 ovarian 110% and 109% | HS 578T breast 101% and 104% | NCI/ADR-RES ovarian 106% and 107% | BT-549 breast 111% and 117% | MDA-MB-435 melanoma 110% and 107% | SW-620 colon 105% and 100% | MCF7 breast; 10 µM unless noted 101% and 102% | HCC-2998 colon 109% and 119% | KM12 colon 106% and 105%
